From ChEMBL document CHEMBL1961873, “Compounds: GSK PKIS; Assays: Nanosyn kinase panel” (2012)
Values joined by “and” are separate entries in the source; they are usually repeats but may differ in a detail not shown here. Identical values can stand only once.

How the values were obtained:
[1] = biological target: Calcium/calmodulin-dependent protein kinase type II subunit alpha (Homo sapiens) (UniProt Q9UQM7); settings: at 1 µM;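 further: reported value is a mean percent inhibition of CAMK2A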
[2] = biological target: Calcium/calmodulin-dependent protein kinase type II subunit delta (Homo sapiens) (UniProt Q13557); settings: at 0.1 µM
[3] = biological target: Calcium/calmodulin-dependent protein kinase type II subunit delta (Homo sapiens) (UniProt Q13557); settings: at 1 µM
[4] = biological target: T1, Calcium/calmodulin-dependent protein kinase type IV (Homo sapiens) (UniProt Q16566); settings: at 0.1 µM
T1 sequence (whole entry): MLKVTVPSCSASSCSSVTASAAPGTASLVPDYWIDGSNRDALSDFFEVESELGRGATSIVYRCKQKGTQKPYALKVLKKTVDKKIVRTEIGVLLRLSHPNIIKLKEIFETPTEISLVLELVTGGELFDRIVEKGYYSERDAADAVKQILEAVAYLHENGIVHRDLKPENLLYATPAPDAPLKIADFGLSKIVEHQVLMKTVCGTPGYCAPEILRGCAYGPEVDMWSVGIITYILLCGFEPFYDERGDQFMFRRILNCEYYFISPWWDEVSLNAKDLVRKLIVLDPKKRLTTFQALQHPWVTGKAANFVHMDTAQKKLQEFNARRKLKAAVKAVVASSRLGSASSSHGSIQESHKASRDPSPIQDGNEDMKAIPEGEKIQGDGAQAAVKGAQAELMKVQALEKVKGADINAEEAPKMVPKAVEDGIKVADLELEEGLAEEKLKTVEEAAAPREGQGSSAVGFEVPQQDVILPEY

[5] = biological target: T1, Calcium/calmodulin-dependent protein kinase type IV (Homo sapiens); settings: at 1 µM
[6] = biological target: T2, Serine/threonine-protein kinase Chk1 (Homo sapiens) (UniProt O14757); settings: at 0.1 µM
T2 sequence (whole entry): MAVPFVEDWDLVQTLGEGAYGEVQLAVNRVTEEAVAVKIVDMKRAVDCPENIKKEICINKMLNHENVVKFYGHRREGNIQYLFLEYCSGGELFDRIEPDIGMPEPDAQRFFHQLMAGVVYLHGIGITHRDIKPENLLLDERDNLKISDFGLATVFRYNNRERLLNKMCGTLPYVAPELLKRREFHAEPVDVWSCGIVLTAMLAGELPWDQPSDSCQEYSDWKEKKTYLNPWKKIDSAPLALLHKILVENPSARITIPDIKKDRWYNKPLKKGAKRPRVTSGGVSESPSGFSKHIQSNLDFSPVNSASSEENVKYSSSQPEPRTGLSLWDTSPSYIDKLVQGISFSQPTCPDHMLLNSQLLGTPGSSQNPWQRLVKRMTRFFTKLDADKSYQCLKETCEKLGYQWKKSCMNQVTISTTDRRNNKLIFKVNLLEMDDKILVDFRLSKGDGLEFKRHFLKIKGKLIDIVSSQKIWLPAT

[7] = biological target: T2, Serine/threonine-protein kinase Chk1 (Homo sapiens); settings: at 1 µM
[8] = biological target: Serine/threonine-protein kinase Chk2 (Homo sapiens) (UniProt O96017); settings: at 0.1 µM
[9] = biological target: Serine/threonine-protein kinase Chk2 (Homo sapiens) (UniProt O96017); settings: at 1 µM
[10] = biological target: Death-associated protein kinase 1 (Homo sapiens) (UniProt P53355); settings: at 0.1 µM
[11] = biological target: Death-associated protein kinase 1 (Homo sapiens) (UniProt P53355); settings: at 1 µM
[12] = biological target: T3, Serine/threonine-protein kinase DCLK2 (Homo sapiens) (UniProt Q8N568); settings: at 0.1 µM
T3 sequence (whole entry): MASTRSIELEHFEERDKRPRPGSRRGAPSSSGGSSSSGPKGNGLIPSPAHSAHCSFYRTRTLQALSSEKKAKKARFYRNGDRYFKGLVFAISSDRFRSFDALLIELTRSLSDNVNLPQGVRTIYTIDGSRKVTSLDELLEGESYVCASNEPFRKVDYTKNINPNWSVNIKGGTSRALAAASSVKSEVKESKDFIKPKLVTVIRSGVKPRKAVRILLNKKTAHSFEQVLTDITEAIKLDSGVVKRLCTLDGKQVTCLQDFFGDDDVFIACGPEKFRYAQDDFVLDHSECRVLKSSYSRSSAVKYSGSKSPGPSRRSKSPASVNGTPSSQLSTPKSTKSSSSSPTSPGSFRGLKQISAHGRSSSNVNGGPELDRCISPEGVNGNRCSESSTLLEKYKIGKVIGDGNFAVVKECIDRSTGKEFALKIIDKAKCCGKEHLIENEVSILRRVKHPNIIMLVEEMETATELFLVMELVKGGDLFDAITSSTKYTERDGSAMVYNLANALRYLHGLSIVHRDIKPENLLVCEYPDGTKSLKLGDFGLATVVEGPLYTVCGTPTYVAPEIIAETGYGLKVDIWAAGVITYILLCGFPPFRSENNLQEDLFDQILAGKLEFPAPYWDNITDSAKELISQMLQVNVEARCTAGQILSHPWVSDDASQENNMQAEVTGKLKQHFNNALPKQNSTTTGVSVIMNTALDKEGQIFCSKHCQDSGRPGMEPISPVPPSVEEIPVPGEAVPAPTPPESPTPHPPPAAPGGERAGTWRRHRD

[13] = biological target: T3, Serine/threonine-protein kinase DCLK2 (Homo sapiens); settings: at 1 µM
[14] = biological target: MAP kinase-activated protein kinase 2 (Homo sapiens) (UniProt P49137); settings: at 0.1 µM
[15] = biological target: MAP kinase-activated protein kinase 2 (Homo sapiens) (UniProt P49137); settings: at 1 µM
[16] = biological target: MAP kinase-activated protein kinase 3 (Homo sapiens) (UniProt Q16644); settings: at 0.1 µM
[17] = biological target: MAP kinase-activated protein kinase 3 (Homo sapiens) (UniProt Q16644); settings: at 1 µM
[18] = biological target: Serine/threonine-protein kinase MARK1 (Homo sapiens) (UniProt Q9P0L2); settings: at 0.1 µM
[19] = biological target: Serine/threonine-protein kinase MARK1 (Homo sapiens) (UniProt Q9P0L2); settings: at 1 µM
[20] = biological target: MAP/microtubule affinity-regulating kinase 3 (Homo sapiens) (UniProt P27448); settings: at 0.1 µM;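 further: mean percent inhibition of MARK3 kinase activity, measured within the GSK PKIS screening panel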
Chain of MAP/microtubule affinity-regulating kinase 3 (Homo sapiens) (P27448 whole entry, looked up): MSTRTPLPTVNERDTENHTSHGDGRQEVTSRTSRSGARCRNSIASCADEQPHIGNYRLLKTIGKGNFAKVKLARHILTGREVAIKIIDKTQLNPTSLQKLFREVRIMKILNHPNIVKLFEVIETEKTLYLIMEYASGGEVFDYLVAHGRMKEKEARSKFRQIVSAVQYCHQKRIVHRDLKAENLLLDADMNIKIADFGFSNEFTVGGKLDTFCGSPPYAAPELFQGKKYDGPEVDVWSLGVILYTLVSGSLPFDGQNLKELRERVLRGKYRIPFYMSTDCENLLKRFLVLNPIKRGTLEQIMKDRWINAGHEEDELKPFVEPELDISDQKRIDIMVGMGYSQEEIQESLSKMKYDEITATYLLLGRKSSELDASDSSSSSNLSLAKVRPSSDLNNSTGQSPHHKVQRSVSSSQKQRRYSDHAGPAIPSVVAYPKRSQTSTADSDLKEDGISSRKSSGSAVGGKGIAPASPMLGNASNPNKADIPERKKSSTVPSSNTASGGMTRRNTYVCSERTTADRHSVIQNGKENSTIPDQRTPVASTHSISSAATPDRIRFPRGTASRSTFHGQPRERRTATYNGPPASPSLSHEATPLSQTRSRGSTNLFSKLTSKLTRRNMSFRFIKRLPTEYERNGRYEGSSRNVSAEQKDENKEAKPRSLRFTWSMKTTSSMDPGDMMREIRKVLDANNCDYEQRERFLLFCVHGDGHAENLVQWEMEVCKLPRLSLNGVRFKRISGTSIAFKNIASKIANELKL

Chain of Serine/threonine-protein kinase MARK1 (Homo sapiens) (Q9P0L2 whole entry, looked up): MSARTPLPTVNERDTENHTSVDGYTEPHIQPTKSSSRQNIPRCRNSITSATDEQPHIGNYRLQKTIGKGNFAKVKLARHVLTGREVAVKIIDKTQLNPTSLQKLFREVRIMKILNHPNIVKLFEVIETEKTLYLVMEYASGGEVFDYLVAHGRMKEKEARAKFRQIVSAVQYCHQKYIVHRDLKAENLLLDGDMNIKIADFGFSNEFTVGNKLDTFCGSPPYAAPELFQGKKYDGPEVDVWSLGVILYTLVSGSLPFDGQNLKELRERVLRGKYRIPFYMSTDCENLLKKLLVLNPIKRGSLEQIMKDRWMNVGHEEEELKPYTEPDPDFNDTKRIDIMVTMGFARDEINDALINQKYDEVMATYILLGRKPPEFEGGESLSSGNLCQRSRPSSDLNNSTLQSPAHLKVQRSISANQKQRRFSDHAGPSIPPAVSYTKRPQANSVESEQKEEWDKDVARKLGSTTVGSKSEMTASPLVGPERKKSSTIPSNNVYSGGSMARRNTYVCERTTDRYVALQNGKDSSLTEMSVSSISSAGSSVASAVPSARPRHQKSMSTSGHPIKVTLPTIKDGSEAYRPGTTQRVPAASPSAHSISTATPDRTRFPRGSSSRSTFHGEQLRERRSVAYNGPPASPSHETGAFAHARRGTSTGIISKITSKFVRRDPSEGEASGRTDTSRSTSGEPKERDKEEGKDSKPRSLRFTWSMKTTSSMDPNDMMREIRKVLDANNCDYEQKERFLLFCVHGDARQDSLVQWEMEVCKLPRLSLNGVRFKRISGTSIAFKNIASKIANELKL
Chain of Calcium/calmodulin-dependent protein kinase type II subunit delta (Homo sapiens) (Q13557 whole entry): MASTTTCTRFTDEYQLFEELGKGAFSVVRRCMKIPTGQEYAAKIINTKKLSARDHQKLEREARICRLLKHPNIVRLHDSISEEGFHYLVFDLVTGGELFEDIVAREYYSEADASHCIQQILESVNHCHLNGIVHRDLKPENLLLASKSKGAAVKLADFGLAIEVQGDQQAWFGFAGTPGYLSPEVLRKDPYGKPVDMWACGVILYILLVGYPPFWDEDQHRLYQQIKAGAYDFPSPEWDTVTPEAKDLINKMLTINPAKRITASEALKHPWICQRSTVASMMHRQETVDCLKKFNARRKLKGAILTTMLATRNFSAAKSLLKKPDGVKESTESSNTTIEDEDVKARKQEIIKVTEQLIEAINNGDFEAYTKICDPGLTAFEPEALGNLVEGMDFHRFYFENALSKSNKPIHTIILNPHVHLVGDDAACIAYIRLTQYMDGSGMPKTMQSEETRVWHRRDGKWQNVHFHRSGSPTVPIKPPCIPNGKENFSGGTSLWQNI
Chain of MAP kinase-activated protein kinase 2 (Homo sapiens) (P49137 whole entry, looked up): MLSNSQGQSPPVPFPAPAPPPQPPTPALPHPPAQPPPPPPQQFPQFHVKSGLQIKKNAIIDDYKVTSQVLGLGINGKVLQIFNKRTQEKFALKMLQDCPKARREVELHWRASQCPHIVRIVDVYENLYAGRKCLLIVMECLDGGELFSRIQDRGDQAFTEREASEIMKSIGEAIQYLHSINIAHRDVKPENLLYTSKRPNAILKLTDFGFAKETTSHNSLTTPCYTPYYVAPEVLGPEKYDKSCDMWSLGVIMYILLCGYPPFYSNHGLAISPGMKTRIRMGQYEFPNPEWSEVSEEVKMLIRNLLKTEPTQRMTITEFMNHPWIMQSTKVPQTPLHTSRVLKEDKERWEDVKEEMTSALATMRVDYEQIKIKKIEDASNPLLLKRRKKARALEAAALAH
Chain of Death-associated protein kinase 1 (Homo sapiens) (P53355 whole entry, looked up): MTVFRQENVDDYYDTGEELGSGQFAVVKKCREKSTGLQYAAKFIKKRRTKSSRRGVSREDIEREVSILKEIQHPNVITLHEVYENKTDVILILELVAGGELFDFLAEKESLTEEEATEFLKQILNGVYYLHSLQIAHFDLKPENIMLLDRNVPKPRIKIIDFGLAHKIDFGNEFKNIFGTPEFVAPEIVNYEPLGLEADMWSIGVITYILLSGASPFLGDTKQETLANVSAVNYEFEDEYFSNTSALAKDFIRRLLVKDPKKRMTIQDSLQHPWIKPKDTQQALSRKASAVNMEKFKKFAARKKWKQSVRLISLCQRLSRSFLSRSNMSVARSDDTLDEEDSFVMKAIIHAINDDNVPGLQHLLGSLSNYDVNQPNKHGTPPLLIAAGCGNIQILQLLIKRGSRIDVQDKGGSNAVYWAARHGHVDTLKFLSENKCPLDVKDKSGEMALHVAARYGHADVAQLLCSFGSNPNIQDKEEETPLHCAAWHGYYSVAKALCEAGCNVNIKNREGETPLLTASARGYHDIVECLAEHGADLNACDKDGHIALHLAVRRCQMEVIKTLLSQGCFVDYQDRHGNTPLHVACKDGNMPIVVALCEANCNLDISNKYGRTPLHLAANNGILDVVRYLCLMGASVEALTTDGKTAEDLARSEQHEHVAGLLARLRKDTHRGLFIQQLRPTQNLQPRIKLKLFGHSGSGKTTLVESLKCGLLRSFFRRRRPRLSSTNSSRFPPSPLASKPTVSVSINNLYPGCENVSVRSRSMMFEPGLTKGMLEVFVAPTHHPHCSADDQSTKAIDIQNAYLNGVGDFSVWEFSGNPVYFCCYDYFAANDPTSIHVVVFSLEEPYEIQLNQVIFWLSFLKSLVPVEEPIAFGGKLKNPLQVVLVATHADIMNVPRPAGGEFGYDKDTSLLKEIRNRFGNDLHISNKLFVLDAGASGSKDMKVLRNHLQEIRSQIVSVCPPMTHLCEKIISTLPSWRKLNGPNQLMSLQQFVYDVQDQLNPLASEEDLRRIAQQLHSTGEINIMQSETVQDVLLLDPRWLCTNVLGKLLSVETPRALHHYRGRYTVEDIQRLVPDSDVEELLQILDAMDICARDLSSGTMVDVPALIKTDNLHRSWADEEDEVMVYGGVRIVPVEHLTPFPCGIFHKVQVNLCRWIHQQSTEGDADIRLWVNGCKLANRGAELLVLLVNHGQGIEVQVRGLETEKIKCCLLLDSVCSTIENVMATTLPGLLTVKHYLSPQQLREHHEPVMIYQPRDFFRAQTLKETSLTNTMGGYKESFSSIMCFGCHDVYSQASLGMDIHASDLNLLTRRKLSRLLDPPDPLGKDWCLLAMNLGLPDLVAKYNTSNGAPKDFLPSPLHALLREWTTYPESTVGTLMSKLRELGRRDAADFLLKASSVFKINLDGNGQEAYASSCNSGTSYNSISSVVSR
Chain of MAP kinase-activated protein kinase 3 (Homo sapiens) (Q16644 whole entry, looked up): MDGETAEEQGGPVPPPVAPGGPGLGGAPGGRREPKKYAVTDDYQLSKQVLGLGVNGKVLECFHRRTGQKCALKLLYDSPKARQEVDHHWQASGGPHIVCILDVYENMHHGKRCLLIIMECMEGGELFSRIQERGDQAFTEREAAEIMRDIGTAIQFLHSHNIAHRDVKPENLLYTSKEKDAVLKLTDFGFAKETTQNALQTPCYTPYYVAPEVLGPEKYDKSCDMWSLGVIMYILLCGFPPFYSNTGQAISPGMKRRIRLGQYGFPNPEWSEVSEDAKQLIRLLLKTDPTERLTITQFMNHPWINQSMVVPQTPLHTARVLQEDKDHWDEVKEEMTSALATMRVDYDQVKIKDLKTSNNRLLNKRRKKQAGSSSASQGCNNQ
Chain of Serine/threonine-protein kinase Chk2 (Homo sapiens) (O96017 whole entry): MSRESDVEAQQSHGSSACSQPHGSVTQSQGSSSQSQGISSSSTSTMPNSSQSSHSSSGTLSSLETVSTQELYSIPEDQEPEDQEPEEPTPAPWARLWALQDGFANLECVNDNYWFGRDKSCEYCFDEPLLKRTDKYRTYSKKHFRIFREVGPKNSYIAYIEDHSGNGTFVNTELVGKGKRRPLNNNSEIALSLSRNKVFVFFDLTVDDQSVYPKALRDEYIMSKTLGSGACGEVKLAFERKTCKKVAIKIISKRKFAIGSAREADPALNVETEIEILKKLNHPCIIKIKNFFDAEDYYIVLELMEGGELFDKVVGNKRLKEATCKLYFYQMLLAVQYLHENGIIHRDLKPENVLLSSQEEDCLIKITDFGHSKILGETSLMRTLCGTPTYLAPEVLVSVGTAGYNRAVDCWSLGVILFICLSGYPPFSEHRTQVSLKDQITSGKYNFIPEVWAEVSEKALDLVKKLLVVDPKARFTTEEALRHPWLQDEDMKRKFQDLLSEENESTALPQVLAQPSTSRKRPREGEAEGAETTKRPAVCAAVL

| Structure (SMILES) | inhibition [1] | inhibition [2] | inhibition [3] | inhibition [4] | inhibition [5] | inhibition [6] | inhibition [7] | inhibition [8] | inhibition [9] | inhibition [10] | inhibition [11] | inhibition [12] | inhibition [13] | inhibition [14] | inhibition [15] | inhibition [16] | inhibition [17] | inhibition [18] | inhibition [19] | inhibition [20] |
| --- | --- | --- | --- | --- | --- | --- | --- | --- | --- | --- | --- | --- | --- | --- | --- | --- | --- | --- | --- | --- |
| Nc1nonc1-c1nc2cnccc2n1C1CC1 | 5.07% and 5.46% | 3.94% and 2.63% | 7.79% and 4% | -0.5% and 1.35% | 0.32% and 1.21% | 3.32% and 0.59% | 14.4% and 10.5% | 2.75% and 1.53% | 6.34% and 2.63% | 2.98% and -0.26% | 4% and -1.82% | 1.88% and -0.85% | 3.6% and -3.51% | 1.36% and 1.4% | 1.45% and 0.82% | 5.15% and 2.54% | 6.05% and 1.43% | 6.69% and 4.73% | 23.2% and 20.6% | 7.63% and 5.91% |
| COc1cccc(-n2ncc3c(N/N=C/c4ccc(C(=O)NCCN(C)C)cc4)ncnc32)c1 | 10.4% | 8.19% | 36.1% | 0.48% | 1.87% | 2.47% | 5.69% | 0.95% | 3.14% | 3.46% | 4.78% | 1.42% | 0.78% | 0.79% | 1.08% | 1.89% | 4.06% | 4.25% | 16.7% | 4.78% |
| COc1cc(N2CCN(C(C)C)CC2)ccc1Nc1nc(Nc2cccc(F)c2C(=O)O)c2cc[nH]c2n1 | 4.14% | 3.26% | 6.33% | -2.13% | -1.74% | 1.97% | 6.1% | 4.99% | 26.3% | 3.88% | 2.32% | 0.91% | 1.63% | 2.14% | 1.32% | 4.39% | 4.68% | 3.19% | 8.61% | 4.95% |
| CCn1c(-c2nonc2N)nc2cncc(C(=O)NCCNC)c21 | -0.37% | 3.51% | 6.88% | -2.59% | 0.71% | 2.97% | -0.23% | 4.63% | 5.44% | 3.2% | 0.19% | 1.52% | 1.62% | 2.34% | 1.53% | 3.52% | 3.94% | 1.84% | 14.9% | 1.81% |
| CCN1CCC(C(=O)Nc2n[nH]c3nnc(-c4cccc(F)c4F)cc23)CC1 | -1.33% | -0.8% | -0.61% | 0.3% | -1.03% | -2.25% | 0.59% | -0.57% | 0.65% | -0.72% | -1.64% | -0.76% | -0.98% | -0.95% | -0.88% | -0.17% | -1.03% | 0.92% | 2.69% | -0.37% |
| CNC(=O)c1sc(-n2cnc3cc(OC)c(OC)cc32)cc1OCc1ccccc1C(F)(F)F | -0.49% | 3.02% | 0.51% | 0.67% | -0.52% | 2.9% | 3.46% | 2.9% | 2.7% | 5.53% | 3% | 0.25% | 2.29% | 1.17% | 1.2% | 3.3% | 2.78% | 2.03% | 4.3% | 0.78% |
| Cc1c2ccc(N(C)c3ccnc(Nc4cccc(S(N)(=O)=O)c4)n3)cc2nn1C | 4.44% | 4.36% | 5.37% | 0.12% | 0.2% | 3.06% | 4.57% | 3.17% | 7.22% | 2.95% | 3.66% | -2.02% | -1.83% | 2.01% | 1.4% | 3.68% | 4.05% | 4.13% | 7.61% | 5.31% |
